Holding throughout (test): glycan array binding signal (z-score within array); higher = stronger binding
Common to all, as to details: glycan notation: IUPAC condensed, linker removed

Assay [1] concerns Gal(b1-3)[Fuc(a1-4)]GlcNAc(b1-3)Gal(b1-4)GlcNAc. The method, boiled down:
(§1)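 The binding signal is a Z-score computed within each array and averaged over linkers. Arrays of the same protein sequence at different concentrations or buffers were also averaged together. Data originate from 3228 arrays in the Consortium for Functional Glycomics database, kept only where the protein sequence was available.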

The test system of assay [2] is Gal(b1-3)[Fuc(a1-4)]GlcNAc(b1-6)GalNAc. In a few lines:
as §1

The subject of assay [3] is Gal(b1-3)[Fuc(a1-4)]GlcNAc(b1-3)Gal(b1-3)[Fuc(a1-4)]GlcNAc. The method, boiled down:
as §1

For assay [4], the system named is Gal(b1-3)[Fuc(a1-4)]GlcNAc(b1-2)Man(a1-3)[Gal(b1-3)[Fuc(a1-4)]GlcNAc(b1-2)Man(a1-6)]Man(b1-4)GlcNAc(b1-4)[Fuc(a1-6)]GlcNAc. The method, boiled down:
as §1

In assay [5] the test system is Gal(b1-4)GalNAc(b1-3)[Fuc(a1-2)]Gal(b1-4)GlcNAc. The method, boiled down:
as §1

Another assay deals with Gal(b1-4)Gal. In a few lines:
as §1

In a further assay the test system is Gal(b1-4)Glc6S. The method, boiled down:
as §1

Assay [6] relates to Gal(b1-3)[Fuc(a1-4)]GlcNAc(b1-3)Gal(b1-4)[Fuc(a1-3)]GlcNAc. The method, boiled down: as §1
Assay [7] relates to Gal(b1-3)[Fuc(a1-4)]GlcNAc. In a few lines: as §1
The test system of assay [8] is Gal(b1-3)[Neu5Ac(a2-6)]GalNAc. In a few lines:
as §1

Only a selection was taken, and the strongest signals are over-represented in it overall.

As to Wza (Escherichia coli), P0A930, the “glycan array binding signal (z-score)” value in assay [1] came out at 1.14; in assay [2], 2.92.

With “SiiE (Salmonella typhimurium), A0A0H3NVH0”, the “glycan array binding signal (z-score)” value in assay [3] was -0.613.

As to BambL (Burhholderia ambifaria), Q0B4G1, the “glycan array binding signal (z-score)” value in [4] is -0.066; in [5] it was -0.283.

On to “AgI/II Vhelical-GFP (Streptococcus mutans)”, for which the figures for the “glycan array binding signal (z-score)” value (in [2]; in the assay with Gal(b1-4)Gal; with Gal(b1-4)Glc6S) were 1.08, 2.56 and -0.148, respectively.

In the case of “SpGH101 (Streptococcus pneumoniae), Q8DR60”, the “glycan array binding signal (z-score)” value in assay [4] is 0.539; in assay [6] it was -0.146.

For the substance Epa22, the results for the “glycan array binding signal (z-score)” value (in assay [7]; in assay [8]; in the assay with Gal(b1-4)Glc6S) were -0.223, 3.02 and -0.061, respectively.

Actinohivin (Actinomycete K97): the “glycan array binding signal (z-score)” value in assay [4] came to 2.06.

For the origin of these results see the supplement of paper PMC8728848.
